Experimental data: PubChem BioAssay (NCATS)
Records with an inconclusive call do not appear. Activity calls are given as the source filed them. Calls follow the shape of the dose curve; as a rule, active = well fitted curve in the direction sought with a large enough effect; inconclusive = small, poorly fitted or top-dose-only effect, or another doubt; inactive = no such curve, though single readings can be large; an effect the other way counts as inactive or inconclusive.

What was measured:
CRL-7250 = normal cell line; experiment: Cytotoxic Profiling of Annotated Libraries Using Quantitative High-Throughput Screening (AID 1296008); settings: Five cell lines viability, CellTiter-Glo ATP luminescence, 48-72 h; max response: hits give low values; also: nearly all actives have a fitted effect of over 60% in size
Procedure, shortened: (§1)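 Cytotoxicity was measured as CellTiter-Glo ATP luminescence, read after 10 min at room temperature. Compound treatment of the cells lasted 48 or 72 hr at 37 degrees Celsius in a qHTS format.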

HaCat = experiment: as above; settings: Five cell lines viability, CellTiter-Glo ATP luminescence, 48-72 h; max response: hits give low values
Procedure, shortened: as §1

KB-3-1 = experiment: as above; settings: Five cell lines viability, CellTiter-Glo ATP luminescence, 48-72 h; max response: hits give low values
Procedure, shortened: as §1

NIH3T3 = experiment: as above; settings: Five cell lines viability, CellTiter-Glo ATP luminescence, 48-72 h; max response: hits give low values
Procedure, shortened: as §1

C33A = experiment: Primary qHTS to identify gynecologic anti-cancer compounds using libraries of approved drugs and bioactive compounds (AID 1345084); settings: Gynecologic cancer cell panel viability, ATPlite luminescence, 48 h; series mostly up to 57.5 µM; also: nearly all actives have a fitted effect of over 55% in size
Procedure, shortened: (§2)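 Cytotoxicity screen measuring ATP content by luciferase luminescence. Each compound is applied at five concentrations for 48 h at 37 C with 5% CO2.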

CAOV3 = experiment: as above; settings: Gynecologic cancer cell panel viability, ATPlite luminescence, 48 h; series mostly up to 57.5 µM
Procedure, shortened: as §2

CASKI = experiment: as above; settings: Gynecologic cancer cell panel viability, ATPlite luminescence, 48 h; series mostly up to 57.5 µM
Procedure, shortened: as §2

Es-2 = experiment: as above; settings: Gynecologic cancer cell panel viability, ATPlite luminescence, 48 h; series mostly up to 57.5 µM
Procedure, shortened: as §2

HeLa = experiment: as above; settings: Gynecologic cancer cell panel viability, ATPlite luminescence, 48 h; series mostly up to 57.5 µM
Procedure, shortened: as §2

Hek293T = experiment: as above; settings: Gynecologic cancer cell panel viability, ATPlite luminescence, 48 h, control line for the selectivity index; series mostly up to 57.5 µM
Procedure, shortened: as §2

JEG-3 = experiment: as above; settings: Gynecologic cancer cell panel viability, ATPlite luminescence, 48 h; series mostly up to 57.5 µM
Procedure, shortened: as §2

OV90 = experiment: as above; settings: Gynecologic cancer cell panel viability, ATPlite luminescence, 48 h; series mostly up to 57.5 µM
Procedure, shortened: as §2

PA-1 = experiment: as above; settings: Gynecologic cancer cell panel viability, ATPlite luminescence, 48 h; series mostly up to 57.5 µM
Procedure, shortened: as §2
% is scaled to controls: 0 for no effect and ±100 for the full control effect.

O=C(N[C@H]1CCC[C@H](CO)C1)C1CCN(c2nc3cc(Cl)c(-c4ccc(Cl)cc4)cc3o2)CC1
inactive: max response (CRL-7250) -0.419% | max response (HaCat) -4.31% | max response (KB-3-1) -14.3% | max response (NIH3T3) 0.931% | Potency (C33A) | Potency (CAOV3) | Potency (CASKI) | Potency (Es-2) | Potency (HeLa) | Potency (Hek293T) | Potency (JEG-3) | Potency (OV90) | Potency (PA-1)

CC(C)C(C)C(O)C1CC23CC(=O)C4(O)C(=C2CCC3C1C)C=CC1(O)CC(O)CCC14C (configuration not stated)
inactive: max response (CRL-7250) -22.9% | max response (HaCat) 2.09% | max response (KB-3-1) 5.36% | max response (NIH3T3) -0.33% | Potency (C33A) | Potency (CAOV3) | Potency (CASKI) | Potency (Es-2) | Potency (HeLa) | Potency (Hek293T) | Potency (JEG-3) | Potency (OV90) | Potency (PA-1)

COCCN(C(=O)c1cc(OC)c(OC)c(OC)c1)c1nc(-c2ccccc2)cs1
inactive: max response (CRL-7250) -0.0444% | max response (HaCat) 0.0568% | max response (KB-3-1) 5.9% | max response (NIH3T3) 3.38% | Potency (C33A) | Potency (CAOV3) | Potency (CASKI) | Potency (Es-2) | Potency (HeLa) | Potency (Hek293T) | Potency (JEG-3) | Potency (OV90) | Potency (PA-1)

COc1cc(-c2nc(N[C@H](CO)Cc3ccccc3)ccc2C(=O)NCCOc2ccccc2)cc(OC)c1OC
inactive: max response (CRL-7250) 4.02% | max response (HaCat) -1.78% | max response (KB-3-1) 7.13% | max response (NIH3T3) -3.25% | Potency (C33A) | Potency (CAOV3) | Potency (CASKI) | Potency (Es-2) | Potency (HeLa) | Potency (Hek293T) | Potency (JEG-3) | Potency (OV90) | Potency (PA-1)

N#Cc1ccc(COC[C@H]2O[C@@H](n3c(NCc4ccc(Cl)c(Cl)c4)nc4c(N)ncnc43)[C@H](O)[C@@H]2O)cc1
inactive: outcome (CRL-7250) | max response (HaCat) -23% | max response (KB-3-1) 2.86% | max response (NIH3T3) -0.0303% | Potency (C33A) | Potency (CAOV3) | Potency (CASKI) | Potency (Es-2) | Potency (HeLa) | Potency (Hek293T) | Potency (JEG-3) | Potency (OV90) | Potency (PA-1)

Cc1c(F)ccc(C(=O)Nc2cc([N+](=O)[O-])ccc2N2CCN(C)CC2)c1Cl
inactive: max response (CRL-7250) 1.68% | max response (HaCat) 0.293% | outcome (KB-3-1) | max response (NIH3T3) 1.43% | Potency (C33A) | Potency (CAOV3) | Potency (CASKI) | Potency (Es-2) | Potency (HeLa) | Potency (Hek293T) | Potency (JEG-3) | Potency (OV90) | Potency (PA-1)

O=C1COc2nccc(-c3ccccc3F)c2CN1Cc1cc(C(F)(F)F)cc(C(F)(F)F)c1
inactive: outcome (CRL-7250) | max response (HaCat) -0.797% | max response (KB-3-1) -2.61% | max response (NIH3T3) -11.4% | Potency (C33A) | Potency (CAOV3) | Potency (CASKI) | Potency (Es-2) | Potency (HeLa) | Potency (Hek293T) | Potency (JEG-3) | Potency (OV90) | Potency (PA-1)

COc1c(F)cccc1C(=O)N1C[C@@H](C)CC[C@H]1CNc1ccc(Br)cn1
inactive: max response (CRL-7250) -14.6% | max response (HaCat) 1.51% | max response (KB-3-1) -16% | max response (NIH3T3) -27.7% | Potency (C33A) | Potency (CAOV3) | Potency (CASKI) | Potency (Es-2) | Potency (HeLa) | Potency (Hek293T) | Potency (JEG-3) | Potency (OV90) | Potency (PA-1)

O=S(=O)(NCc1ccccn1)c1ccc(Br)c2ccccc12
inactive: max response (CRL-7250) -0.212% | max response (HaCat) 1.53% | max response (KB-3-1) 0.961% | max response (NIH3T3) -0.344% | Potency (C33A) | Potency (CAOV3) | Potency (CASKI) | Potency (Es-2) | Potency (HeLa) | Potency (Hek293T) | Potency (JEG-3) | Potency (OV90) | Potency (PA-1)

CCC(C)c1ccc(NC(=O)Cn2cnc3c2c(=O)n(C)c(=O)n3C)cc1 (configuration not stated)
inactive: max response (CRL-7250) -7.14% | max response (HaCat) -17.7% | max response (KB-3-1) -2.48% | max response (NIH3T3) -2.04% | Potency (C33A) | Potency (CAOV3) | Potency (CASKI) | Potency (Es-2) | Potency (HeLa) | Potency (Hek293T) | Potency (JEG-3) | Potency (OV90) | Potency (PA-1)

CCC(CC)(NC(=O)C(C)C)C(=O)N[C@@H](CCCN=C(N)N)C(=O)NC1(C(=O)NC(c2ccc(F)cc2)c2ccc(F)cc2)CCCC1
inactive: max response (CRL-7250) 2.72% | max response (HaCat) -3.8% | max response (KB-3-1) 7.28% | max response (NIH3T3) -2.32% | Potency (C33A) | Potency (CAOV3) | Potency (CASKI) | Potency (Es-2) | Potency (HeLa) | Potency (Hek293T) | Potency (JEG-3) | Potency (PA-1)

CCOC(=O)N1c2ccc(C(F)(F)F)cc2C(N(Cc2cc(C(F)(F)F)cc(C(F)(F)F)c2)C(=O)OC)CC1CC (configuration not stated)
inactive: max response (CRL-7250) -2.53% | max response (HaCat) -2.39% | max response (KB-3-1) -0.758% | max response (NIH3T3) 3.11% | Potency (C33A) | Potency (CAOV3) | Potency (CASKI) | Potency (Es-2) | Potency (HeLa) | Potency (Hek293T) | Potency (JEG-3) | Potency (OV90) | Potency (PA-1)

CN(C)C(=O)Nc1cccc(-c2ccc(N(C)C)cc2)c1
inactive: max response (CRL-7250) -5.4% | max response (HaCat) -0.332% | max response (KB-3-1) -4.8% | max response (NIH3T3) 3% | Potency (C33A) | Potency (CAOV3) | Potency (CASKI) | Potency (Es-2) | Potency (HeLa) | Potency (JEG-3) | Potency (OV90) | Potency (PA-1)
